Test results taken from ChEMBL document CHEMBL3988442, “University of Dundee, Small-Polar-MMV Screening Library” (2021).
About 13,000 (27%) of roughly 48,000 compounds showed an effect of 50% or more. The list shows a part of the results.

system: Wolbachia pipientis; experiment: Anti-Wolbachia Cell-Based Screen; type: functional; parameters: scale not given: in the data most compounds retested in dose-response had high values; conditions: 5 µM

Row | SMILES | Percent Effect [%]
1 | CC(C)N1CCOCC2(CN(Cc3ccccn3)CCO2)C1.O=C(O)C(F)(F)F.O=C(O)C(F)(F)F.O=C(O)C(F)(F)F (configuration not stated) | -11.42
2 | CO[C@@H]1CC[C@H]2[C@H]1OCCN2CC1CCOCC1.O=C(O)C(F)(F)F | 4.293
3 | CCCN1CC2(CCN(c3ncc(F)cn3)CC2)CC1C(=O)O (configuration not stated) | 2.005
4 | CCOC(=O)[C@@H]1[C@H]2CN(C(=O)OC)CCN2C[C@H]1c1ccccc1 | 104.3
5 | CC(C)Oc1ccc(C(O)CNCc2ccccc2C(F)(F)F)cc1 (configuration not stated) | -32.82
6 | CC(C)(C)n1cc(C2=CCN(CCNC(N)=O)CC2)cn1 | -16.31
7 | CC(C)N1CCOC(c2ccnc(N(C)C)n2)C1 (configuration not stated) | 82.78
8 | CN(Cc1ccccn1)C1CCC[C@@H]2CN(CC3CC3)C[C@H]12.O=C(O)C(F)(F)F.O=C(O)C(F)(F)F (some centres not stated) | -32.78
9 | CC(=O)N1C[C@H]2CNC[C@@]2(C(=O)NCCCOc2cccnc2)C1 | -25.71
10 | COc1ncnc(N)c1CNCCc1ccccc1 | 127.7
11 | COCc1cncc2c1CCN(Cc1ccccn1)C2.O=C(O)C(F)(F)F.O=C(O)C(F)(F)F.O=C(O)C(F)(F)F | 9.224
12 | Cc1noc(C)c1C(=O)N1CCOC2(COCCN(C(C)C)C2)C1.O=C(O)C(F)(F)F (configuration not stated) | 90.48
13 | COCCNC1(c2ccc(Cl)cc2)CCOCC1 | 5.533
14 | Cc1nn(C)c2ncc(S(=O)(=O)N3CCN4CCCC4C3)cc12 (configuration not stated) | -0.5952
15 | CC(C)[C@@H]1CN(C(=O)C2(c3ccccc3)CCN(C)CC2)C[C@H]1C(=O)O | 1.772
16 | O=C(O)C(F)(F)F.O=C(O)C(F)(F)F.O=S(=O)(C1CC1)N1CCC2(CCCN(Cc3ccccn3)C2)C1 (configuration not stated) | 113.2
17 | N#Cc1cnc2ccccc2c1N1CCNCC1 | -0.76
18 | COCCN(C)C(C)Cc1ccccc1OC (configuration not stated) | -4.833
19 | c1ccc(NC[C@@H]2CCC[C@@H]3CN(Cc4csnn4)C[C@@H]32)nc1 | 5.24
20 | O=C1NC[C@H]2CN(Cc3nccs3)CCN12 | 4.843
21 | Cc1csc(CN2C[C@@H]3CN(C)CCO[C@@H]3C2)n1 | 8.009
22 | Cc1cccc(CN2C[C@@H]3OCCN(C)[C@@H]3C2)n1 | 7.406
23 | O=C(O)C(F)(F)F.c1coc(CNc2ncc3c(n2)C2(CCNC2)COC3)c1 (configuration not stated) | -4.361
24 | Cc1cc(N2CCC(NC(C)Cc3ccsc3)CC2)nc(C)n1 (configuration not stated) | 1.122
25 | Cc1nc(CN2C[C@@H]3CN(C(=O)Cc4ccccn4)C[C@@H]3C2)cs1.O=C(O)C(F)(F)F.O=C(O)C(F)(F)F | 107.4
26 | NC(=O)CN1CCCCC1c1ccc(-n2ccnc2)nc1 (configuration not stated) | 114.9

Row | SMILES | Percent Effect [%]
27 | O=C(Cn1ccc2c(Cl)cccc21)N1CCC2(CC1)OCCO2 | 11.16
28 | CCn1cc(CN2CCCN(C(=O)Cc3ccc(C)nc3)CC2)cn1 | 6.063
29 | CC(C)CN1CCCC2(CCN(c3ccc(C#N)cn3)C2)C1.O=C(O)C(F)(F)F (configuration not stated) | -6.214
30 | O=C(O)C(F)(F)F.O=C(O)C(F)(F)F.c1cnc(N2CCC3(COCCN(CC4CC4)C3)C2)nc1 (configuration not stated) | -6.749
31 | Cn1cc(CN2C[C@H]3CCC[C@@]3(COc3ccccn3)C2)cn1.O=C(O)C(F)(F)F.O=C(O)C(F)(F)F | 101.4
32 | CCN1CCC2(COCc3c(C)nc(N4CCOCC4)nc32)C1 (configuration not stated) | 5.011
33 | CC[C@]12CN3C[C@](C)(CN(C1)C3c1[nH]c(=O)[nH]c(=O)c1C)C2=O (some centres not stated) | 105.1
34 | Cc1cccc(CN2CC[C@@H]3[C@@H]2CCN3C(=O)c2cnoc2C)n1 | -2.884
35 | Cc1n[nH]c2c1C(c1cnn(C)c1)SCC(=O)N2 (configuration not stated) | 12.5
36 | CN(C)C(=O)CN1CCC2(CCCN(Cc3cccnc3)C2)C1=O.O=C(O)C(F)(F)F.O=C(O)C(F)(F)F (configuration not stated) | -8.484
37 | CCOc1ncccc1C(=O)N1CCN(C)C2(CCN(C)CC2)C1 | -9.489
38 | Cc1cnc(N2C[C@H]3CCN(CC4CC4)C[C@H]3C2)nc1.O=C(O)C(F)(F)F | 15.24
39 | CNC(=O)c1cn(C(C)(C)C)c2ncccc12 | 127
40 | Cn1cc(N2C(=O)CC[C@@H]3[C@H]2CCN3Cc2ccncc2)cn1.O=C(O)C(F)(F)F.O=C(O)C(F)(F)F | -8.311
41 | CNC(=O)c1ccc2c(c1)C1(CCN(CCOC)CC1)C(=O)N2.O=C(O)C(F)(F)F | 94.3
42 | CN(C)[C@@H]1CN(Cc2cnn(C)c2)[C@@H]2COC[C@H]12.O=C(O)C(F)(F)F.O=C(O)C(F)(F)F.O=C(O)C(F)(F)F | -10.13
43 | CCN1CCN(c2cncc(Cl)n2)CC1 | 88.05
44 | O=C(O)C(F)(F)F.O=C(O)C(F)(F)F.c1ccc(CN2C[C@H]3CCC[C@@]3(COCC3CC3)C2)nc1 | 8.685
45 | OCCN1CCC(F)(F)C2(CCN(c3cccnc3)C2)C1 (configuration not stated) | 103.9
46 | Cn1ccnc1CN1CCN2C[C@H](OCc3cccnc3)C[C@H]2C1.O=C(O)C(F)(F)F.O=C(O)C(F)(F)F.O=C(O)C(F)(F)F | -4.128
47 | CC[C@@H]1N(Cc2ccncc2)CCC[C@]12CCC(=O)N2C.O=C(O)C(F)(F)F.O=C(O)C(F)(F)F | 105.4
48 | CC[C@H](C)[C@@H](CO)NC(C)Cc1ccc(Cl)cc1 (some centres not stated) | 125.5
49 | Cl.Cl.c1cnc(NCc2cncc3c2CCN(CC2CC2)C3)nc1 | 93.82
50 | Cc1noc(C)c1CN1CCCC2(C1)CN(c1nccs1)CCO2.O=C(O)C(F)(F)F (configuration not stated) | -6.248
51 | O=C(O)C(F)(F)F.O=C(O)C(F)(F)F.O=C(O)C(F)(F)F.c1ccc(CO[C@@H]2CO[C@@]3(CCN(Cc4ccccn4)C3)C2)nc1 | 19.79
52 | O=C(CCc1ccsc1)N1CCC(C(=O)O)(c2ccccc2)CC1 | 7.958
